Results on 32 compounds are retold here after the supplement of paper PMC7393113.

Structures can show the parent of a compound that is named as a salt. ± gives the standard deviation of the averaged measurements.

The test system of the test is iBMDM (immortalised mouse bone-marrow-derived macrophages), LPS-stimulated. Description: mitochondrial superoxide (MitoSOX fluorescence) fold increase over unstimulated control; higher = more LPS-induced mitochondrial ROS (less inhibition). To be noted: inhibitor concentration: 500 nM, LPS: 100 ng/ml. The gist of the method:
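Immortalised mouse bone-marrow-derived macrophages in black 96-well plates were kept in phenol-red-free 1% FCS/DMEM for 20 h, pretreated 30 min with kinase inhibitors (500 nM), loaded with 1 μM MitoSox for 10 min and then given LPS (100 ng/ml). Fluorescence at excitation/emission 510/580 nm was read on a ClarioStar plate reader every 60 min for 4 h, with wells in triplicate. Mitochondrial superoxide is given as fold induction over untreated macrophages, averaged across replicates.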

Turning to `Cc1c(C(=O)N2CCOc3ccc(-c4ccc(N)nc4)cc3C2)ccc(S(C)(=O)=O)c1F`, the mitochondrial superoxide was determined as 1.112 ± 0.0078 (time after LPS: 1 h), 1.25 ± 0.064 (time after LPS: 2 h) and 1.32 ± 0.059 (time after LPS: 4 h).

Take `COc1cc2ncc(-c3ccccc3)nc2cc1OC` [Tyrphostin AG 1296]: the mitochondrial superoxide was 1.469 ± 0.014 (time after LPS: 1 h), 1.47 ± 0.017 (time after LPS: 2 h) and 1.58 ± 0.021 (time after LPS: 4 h).

Consider `COc1cc2ncnc(Oc3cccc(NC(=O)Nc4cc(C(C)(C)C(F)(F)F)on4)c3)c2cc1OC`, for which the mitochondrial superoxide reads like this: (time after LPS: 1 h) 1.36 ± 0.027; (time after LPS: 2 h) 1.562 ± 0.0063; (time after LPS: 4 h) 1.59 ± 0.025.

Regarding `Nc1ncnc2c1c(-c1cnc3[nH]ccc3c1)nn2C1CCCC1`, the mitochondrial superoxide worked out at 1.34 ± 0.077 (time after LPS: 1 h), 1.41 ± 0.079 (time after LPS: 2 h) and 1.57 ± 0.058 (time after LPS: 4 h).

Consider `Cn1cnc(-c2cc3nccc(Oc4ccc(NC(=S)NC(=O)Cc5ccccc5)cc4F)c3s2)c1`, for which the mitochondrial superoxide amounted to 1.06 ± 0.021 (time after LPS: 1 h), 1.14 ± 0.057 (time after LPS: 2 h) and 1.26 ± 0.059 (time after LPS: 4 h).

Turning to `COc1cc2ncnc(Nc3ccc(F)c(Cl)c3)c2cc1OCCCN1CCOCC1` [Gefitinib (ZD1839)], the mitochondrial superoxide (time after LPS: 1 h) turned out to be 1.6 ± 0.048, the mitochondrial superoxide (time after LPS: 2 h) was 1.71 ± 0.044 and the mitochondrial superoxide (time after LPS: 4 h) was 1.77 ± 0.025.

With `NC1(c2ccc(-c3nc4ccn5c(=O)[nH]nc5c4cc3-c3ccccc3)cc2)CCC1`, the mitochondrial superoxide reads like this: (time after LPS: 1 h) 1.26 ± 0.036; (time after LPS: 2 h) 1.34 ± 0.065; (time after LPS: 4 h) 1.47 ± 0.14.

On to `Oc1ccc2ccccc2c1SSc1c(O)ccc2ccccc12`, for which the mitochondrial superoxide by setting is: (time after LPS: 1 h) 1.17 ± 0.049; (time after LPS: 2 h) 1.22 ± 0.04; (time after LPS: 4 h) 1.32 ± 0.015.

Consider `Cc1cc(C)c(/C=C2\C(=O)Nc3ccccc32)[nH]1` [Semaxanib (SU5416)], for which the mitochondrial superoxide (time after LPS: 1 h) turned out to be 1.19 ± 0.012, the mitochondrial superoxide (time after LPS: 2 h) was 1.22 ± 0.029 and the mitochondrial superoxide (time after LPS: 4 h) turned out to be 1.3 ± 0.039.

For `CCN1CCN(Cc2ccc(Nc3ncc(F)c(-c4cc(F)c5nc(C)n(C(C)C)c5c4)n3)nc2)CC1`, the mitochondrial superoxide turned out to be 1.13 ± 0.056 (time after LPS: 1 h), 1.25 ± 0.02 (time after LPS: 2 h) and 1.36 ± 0.022 (time after LPS: 4 h).

For `CN1CCC(CNc2ccc3ncc(-c4cccc(OC(F)(F)F)c4)n3n2)CC1` [SGI-1776 free base], the mitochondrial superoxide was 1.13 ± 0.048 (time after LPS: 1 h), 1.22 ± 0.052 (time after LPS: 2 h) and 1.33 ± 0.071 (time after LPS: 4 h).

`C=CC(=O)Nc1cccc(Nc2nc(Nc3ccc(N4CCN(C(C)=O)CC4)cc3OC)ncc2C(F)(F)F)c1`: the mitochondrial superoxide is, setting by setting: (time after LPS: 1 h) 1.49 ± 0.069; (time after LPS: 2 h) 1.49 ± 0.063; (time after LPS: 4 h) 1.65 ± 0.12.

As to `COc1cc2nccc(Oc3ccc(NC(=O)Nc4ccc(F)cc4F)c(F)c3)c2cc1OC`, the mitochondrial superoxide reads like this: (time after LPS: 1 h) 1.13 ± 0.036; (time after LPS: 2 h) 1.27 ± 0.071; (time after LPS: 4 h) 1.28 ± 0.13.

In the case of `O=C1NCCc2[nH]c(-c3ccncc3)cc21`, the mitochondrial superoxide was 1.31 ± 0.054 (time after LPS: 1 h), 1.41 ± 0.039 (time after LPS: 2 h) and 1.63 ± 0.06 (time after LPS: 4 h).

On to `Cc1cnc(Nc2ccc(OCCN3CCCC3)cc2)nc1Nc1cccc(S(=O)(=O)NC(C)(C)C)c1`, for which the mitochondrial superoxide is 1.18 ± 0.14 (time after LPS: 1 h), 1.33 ± 0.21 (time after LPS: 2 h) and 1.42 ± 0.22 (time after LPS: 4 h).

As for `Nc1nccc(Oc2ccc(NC(=O)c3c[nH]cc(-c4ccc(F)cc4)c3=O)cc2F)c1Cl`, the mitochondrial superoxide came out at 1.21 ± 0.032 (time after LPS: 1 h), 1.22 ± 0.043 (time after LPS: 2 h) and 1.37 ± 0.11 (time after LPS: 4 h).

Turning to `CCC(=O)Nc1cccc(Oc2nc(Nc3ccc(N4CCN(C)CC4)cc3OC)ncc2Cl)c1`, the mitochondrial superoxide was determined as 1.39 ± 0.084 (time after LPS: 1 h), 1.51 ± 0.091 (time after LPS: 2 h) and 1.79 ± 0.061 (time after LPS: 4 h).

Turning to `C=CCc1ccc(O)c(-c2ccc(O)c(CC=C)c2)c1` [Honokiol], the mitochondrial superoxide was 1.24 ± 0.031 (time after LPS: 1 h), 1.31 ± 0.1 (time after LPS: 2 h) and 1.39 ± 0.096 (time after LPS: 4 h).

As to `Cn1cnc2c(F)c(Nc3ccc(Br)cc3Cl)c(C(=O)NOCCO)cc21` [Selumetinib (AZD6244)], the mitochondrial superoxide reads like this: (time after LPS: 1 h) 1.45 ± 0.037; (time after LPS: 2 h) 1.51 ± 0.031; (time after LPS: 4 h) 1.61 ± 0.081.

Regarding `c1cncc(CN2CCC(n3ncc4c(N5CCOCC5)nc(-c5ccc6[nH]ccc6c5)nc43)CC2)c1`, the mitochondrial superoxide (time after LPS: 1 h) was 1.34 ± 0.059, the mitochondrial superoxide (time after LPS: 2 h) was 1.48 ± 0.077 and the mitochondrial superoxide (time after LPS: 4 h) was 1.66 ± 0.063.

`O=C1Nc2ccc(I)cc2C1=Cc1cc(Br)c(O)c(Br)c1`: the mitochondrial superoxide came to 1.1 ± 0.039 (time after LPS: 1 h), 1.07 ± 0.074 (time after LPS: 2 h) and 1.09 ± 0.014 (time after LPS: 4 h).

Take `CS(=O)(=O)N1CCc2c(-c3cnc(N)nc3)nc(N3CCOCC3)nc21`: the mitochondrial superoxide runs as follows: (time after LPS: 1 h) 1.31 ± 0.047; (time after LPS: 2 h) 1.48 ± 0.024; (time after LPS: 4 h) 1.55 ± 0.025.

Take `CCN1C(=CC(C)=O)Sc2ccc(OC)cc21`: the mitochondrial superoxide reads like this: (time after LPS: 1 h) 1.417 ± 0.014; (time after LPS: 2 h) 1.44 ± 0.089; (time after LPS: 4 h) 1.63 ± 0.1.

For the compound `CC(C)n1nc(-c2ccc3oc(N)nc3c2)c2c(N)ncnc21`, the mitochondrial superoxide by setting is: (time after LPS: 1 h) 1.34 ± 0.018; (time after LPS: 2 h) 1.57 ± 0.055; (time after LPS: 4 h) 1.78 ± 0.051.

As for `C[C@@H]1COCCN1c1cc(C2(S(C)(=O)=O)CC2)nc(-c2cccc3[nH]ccc23)n1`, the mitochondrial superoxide reads like this: (time after LPS: 1 h) 1.19 ± 0.055; (time after LPS: 2 h) 1.244 ± 0.0093; (time after LPS: 4 h) 1.34 ± 0.052.

For the compound `O=c1c(-c2ccc(O)cc2)coc2cc(O)cc(O)c12` [Genistein], the mitochondrial superoxide (time after LPS: 1 h) was 1.22 ± 0.079, the mitochondrial superoxide (time after LPS: 2 h) was found to be 1.29 ± 0.058 and the mitochondrial superoxide (time after LPS: 4 h) is 1.36 ± 0.15.

On to `CN1CCN(CCOc2cc(OC3CCOCC3)c3c(Nc4c(Cl)ccc5c4OCO5)ncnc3c2)CC1` [Saracatinib (AZD0530)], for which the mitochondrial superoxide was 1.516 ± 0.0097 (time after LPS: 1 h), 1.63 ± 0.047 (time after LPS: 2 h) and 1.85 ± 0.073 (time after LPS: 4 h).

As to `Cc1ccc(C(=O)Nc2cccc(C(F)(F)F)c2)cc1Nc1nc(-c2cccnc2)nc2c1cnn2C`, the mitochondrial superoxide is, setting by setting: (time after LPS: 1 h) 1.23 ± 0.037; (time after LPS: 2 h) 1.27 ± 0.013; (time after LPS: 4 h) 1.38 ± 0.083.

`O=C1NC(=O)/C(=C/c2ccc3nccc(-c4ccncc4)c3c2)S1`: the mitochondrial superoxide (time after LPS: 1 h) amounted to 1.12 ± 0.055, the mitochondrial superoxide (time after LPS: 2 h) was found to be 1.23 ± 0.11 and the mitochondrial superoxide (time after LPS: 4 h) was 1.33 ± 0.1.

For `COc1ccc(F)c(F)c1C(=O)c1cnc(NC2CCN(S(C)(=O)=O)CC2)nc1N`, the mitochondrial superoxide turned out to be 1.28 ± 0.081 (time after LPS: 1 h), 1.57 ± 0.13 (time after LPS: 2 h) and 1.8 ± 0.14 (time after LPS: 4 h).

For `C#Cc1cccc(Nc2ncnc3cc4c(cc23)OCCOCCOCCO4)c1` [Icotinib], the mitochondrial superoxide by setting is: (time after LPS: 1 h) 1.16 ± 0.036; (time after LPS: 2 h) 1.19 ± 0.021; (time after LPS: 4 h) 1.31 ± 0.02.

In turn, `CN1CC[C@H](c2c(O)cc(O)c3c(=O)cc(-c4ccccc4Cl)oc23)[C@H](O)C1` [Flavopiridol HCl] came in with a mitochondrial superoxide (time after LPS: 1 h) of 1.31 ± 0.077, a mitochondrial superoxide (time after LPS: 2 h) of 1.48 ± 0.088 and a mitochondrial superoxide (time after LPS: 4 h) of 1.71 ± 0.06.
